# In the supplement of paper PMC7156485:
# Test system: TDF
# Assay: H1.0 immunofluorescence intensity relative to DMSO (% of DMSO); higher = stronger H1.0 induction, active = 120 or more
# Conditions: concentration: 10 µM; 24 h
# Procedure, shortened: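 Treatment: HCC1569 and TDF cells, 800 per well in 384-well plates with RPMI and 10% FBS, were given compounds at 10 µM for 24 h at 37 °C, in triplicate. Readout: after 3.7% formaldehyde fixation, cells were stained with a rabbit anti-H1.0 antibody, an AlexaFluor 647 secondary and DAPI. Reported values are H1.0 nuclear intensity or cell number as percent of the plate control, taken as the median of replicates, with positional smoothing for HCC1569.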
# 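Note: TDF is a line of transformed human dermal fibroblasts of mesenchymal origin.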
row,SMILES,H1.0 immunofluorescence intensity
1,CCCCCC(O)C=CC1C=CC(=O)C1CC=CCCCC(=O)O (stereo not given) [Prostaglandin A2],95.6 (inactive)
2,COC(=O)c1ccc2c(c1)NC(=O)C2=C(Nc1ccc(N(C)C(=O)CN2CCN(C)CC2)cc1)c1ccccc1 [Vargatef],84.3 (inactive)
3,C1COC(NC(C2CC2)C2CC2)=N1 [Rilmenidine hemifumarate],89.5 (inactive)
4,CN1c2cc3c(cc2N=C(c2ccc(C(=O)O)cc2)c2ccccc21)C(C)(C)CCC3(C)C,93.8 (inactive)
5,CC1CCCC(C)N1NC(=O)c1ccc(Cl)c(S(N)(=O)=O)c1 (stereo not given) [Clopamide],94.9 (inactive)
6,CCCCC(=O)N(Cc1ccc(-c2ccccc2-c2nn[nH]n2)cc1)[C@H](C(=O)O)C(C)C,93.7 (inactive)
7,Cn1c(=O)c(-c2c(Cl)cccc2Cl)cc2cnc(Nc3cccc(C(=O)O)c3)nc21,95.7 (inactive)
8,"CC(C)=CCC[C@@H](C)[C@H]1CC[C@H]2[C@@H]3CC=C4C[C@@H](O)CC[C@]4(C)[C@H]3CC[C@]12C [(3beta)-cholesta-5,24-dien-3-ol]",96 (inactive)
9,CCCCCCCCCCCC=CCCCCC(=O)O [6(E)-Octadecenoic acid],102 (inactive)
10,CN(c1ccccc1CNc1nc(Nc2ccc3c(c2)CC(=O)N3)ncc1C(F)(F)F)S(C)(=O)=O,113 (inactive)
11,CC12CCC3c4ccc(O)cc4CCC3C1CC(O)C2O (stereo not given) [Estriol],101 (inactive)
12,"CCCCCCCCC=CCC=CCC=CCCCC(=O)O [5(Z), 8(Z), 11(Z)-Eicosatrienoic Acid]",98.1 (inactive)
13,COc1ccc2[nH]c(S(=O)Cc3ncc(C)c(OC)c3C)nc2n1 (stereo not given) [Tenatoprazole],106 (inactive)
14,COc1ccc(CNC(=O)c2sc3nc(C)cc(C)c3c2N)cc1,97.5 (inactive)
15,CCC1(O)CC2CN(CCc3c([nH]c4ccccc34)C(C(=O)OC)(c3cc4c(cc3OC)N(C)C3C(O)(C(=O)OC)C(OC(C)=O)C5(CC)C=CCN6CCC43C65)C2)C1.O=S(=O)(O)O (stereo not given) [Vinblastine sulfate salt],152 (active)
16,COc1cc2nccc(Oc3ccc(NC(=O)Nc4cc(C)on4)c(Cl)c3)c2cc1OC.O [VEGFR Tyrosine Kinase Inhibitor IV],94 (inactive)
17,CCCCN(CCCC)CC(O)c1cc(Cl)cc2c1-c1ccc(Cl)cc1/C2=C/c1ccc(Cl)cc1 (stereo not given),90.7 (inactive)
18,CON=C(C(=O)NC1C(=O)N2C(C(=O)[O-])=C(COC(C)=O)CSC12)c1csc(N)n1.[Na+] (stereo not given) [Cefotaxime sodium],92.3 (inactive)
19,Cc1cnc(C(=O)NCCc2ccc(S(=O)(=O)NC(=O)NC3CCCCC3)cc2)cn1 [Glipizide],96.6 (inactive)
20,COc1cc2c(cc1OC)C1C(=O)c3ccc4c(c3OC1CO2)C=CC(C)(C)O4 (stereo not given) [Degeulin],106 (inactive)
21,Cc1cccc(-c2[nH]ncc2-c2ccc3ncccc3n2)n1,94.9 (inactive)
22,O=C1OC(C(O)CO)C(O)=C1O (stereo not given) [Ascorbic acid],94 (inactive)
23,N=S(=O)([O-])Cc1noc2ccccc12.[Na+] [Zonisamide sodium],92.2 (inactive)
24,O=C(O)CC/C=C\C[C@H]1CO[C@@H](c2ccccc2Cl)O[C@H]1c1ccccc1O,95.5 (inactive)
25,Cl.NCC1OC(C23CC4CC(CC(C4)C2)C3)Cc2c1ccc(O)c2O (stereo not given),102 (inactive)
26,CC(OC1OCCN(Cc2nc(=O)[nH][nH]2)C1c1ccc(F)cc1)c1cc(C(F)(F)F)cc(C(F)(F)F)c1 (stereo not given) [Aprepitant],99.3 (inactive)
27,COc1cc2ncnc(Nc3ccc(F)c(Cl)c3)c2cc1OCCCN1CCOCC1 [Gefitinib],98.9 (inactive)
28,NC(CO)(CO)CO.O=C(c1ccccc1)c1ccc2n1CCC2C(=O)O (stereo not given) [Ketorolac tris salt],94.5 (inactive)
29,CSc1nc(N)c2ncn(C3OC(COP(=O)([O-])OP(=O)([O-])[O-])C(O)C3O)c2n1.[Na+].[Na+].[Na+] (stereo not given) [2-Methylthioadenosine diphosphate trisodium],99.2 (inactive)
30,COC(=O)c1ccc2c(c1)nc(NC(=O)c1ccccc1)n2CCCc1ccccc1,94.6 (inactive)
